Measurements: PubChem BioAssay (NCI)
The panel holds about 83,000 compounds, 20% with a hit somewhere; the sample as a whole holds those more often.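 Single-concentration screen, 48 h exposure, 96-well plates. Endpoint: percent growth. Below 10 = active.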 The source made the active and inactive calls.

Legend:
Test in all cases: NCI-60 one-dose screen, 48 h (100 = growth as untreated, 0 = no growth, -100 = all killed)
Settings in all cases: 10 µM unless noted
[1] = system: SK-MEL-2 melanoma
[2] = system: SN12C renal
[3] = system: UO-31 renal
[4] = system: TK-10 renal
[5] = system: ACHN renal
[6] = system: CAKI-1 renal
[7] = system: A498 renal
[8] = system: CCRF-CEM leukemia
[9] = system: MOLT-4 leukemia
[10] = system: EKVX NSCLC

Measured: growth

O=C(C=P(c1ccccc1)(c1ccccc1)c1ccccc1)CCl
active: [1] -47.4% | [2] -19.3% | [3] -95.4% | [4] -46.2% | [5] -85.7% | [6] -74.9% | [7] -35.8% | [8] -3.6% | [9] -35.8%

CN1CCN(c2ccc(N3Cc4ccccc4OC4=C3C(=O)c3c(O)ccc(O)c3C4=O)cn2)CC1
active: [1] -36.8% | [10] -1.22% | [2] -62% | [3] -99.5% | [5] -100% | [7] -20.7% | [8] -12.7% | [9] -17.8%

CNCCCNc1ccnc2cc(Cl)ccc12
active: [1] -64.5% | [2] 2.75% | [3] -34.4% | [4] -11.4% | [5] -31.6% | [6] -29.7% | [7] -78.2% | [8] -17.1% | [9] 2.58%

COc1ccc(NC(=O)C2c3ccccc3C(=O)N(CC(C)C)C2c2cccs2)cc1 (stereo unspecified)
inactive: [1] 102% | [2] 92.1% | [3] 108% | [4] 97.8% | [5] 97.3% | [6] 92.2% | [7] 86.7% | [8] 92.7% | [9] 98.6%

COc1cc2c(cc1OC)C(=O)C(Br)CC2 (stereo unspecified)
inactive: [1] 81.6% | [2] 44.4% | [3] 39.4% | [4] 53.7% | [5] 42.1% | [6] 10.4% | [7] 73.6% | [9] 13.3%
active: [8] 3.35%

O=c1c2sc3ccccc3c2nnn1-c1ccc(F)c(Cl)c1
active: [5] 4.64%
inactive: [1] 75.4% | [2] 70.2% | [3] 18.1% | [4] 29% | [6] 35.6% | [7] 56.6% | [8] 48.6% | [9] 34.3%

Cc1ccc(CSCc2ccc(C(=O)NC3CC3)o2)cc1
inactive: [1] 75.6% | [2] 83.2% | [3] 74.7% | [4] 90.6% | [5] 63.1% | [6] 64.5% | [7] 53.3% | [8] 62.1% | [9] 62.6%

COc1ccc(-c2nc(-c3cc(OC)cc(OC)c3)[nH]c2-c2ccc(OC)cc2)cc1
inactive: [1] 29.4% | [2] 70.6% | [3] 36.1% | [4] 62.2% | [5] 41.3% | [6] 44.5% | [7] 66% | [8] 11.1%

COc1ccc(C(=O)c2c(N)nc3n2CCCC3)cc1OC
inactive: [1] 103% | [2] 109% | [3] 84.3% | [4] 92.8% | [5] 107% | [6] 93.9% | [7] 98.6% | [8] 99.8% | [9] 84.1%

CC(C)N1CCN(c2ccncc2S(=O)(=O)N2CCN(C)CC2)CC1
inactive: [1] 107% | [2] 98.4% | [3] 87.3% | [4] 101% | [5] 101% | [6] 98.5% | [7] 107% | [8] 98.4% | [9] 104%

CCCN(CCC)CC(O)COc1ccccc1C(=O)Nc1ccccc1 (stereo unspecified)
inactive: [1] 58% | [2] 81.6% | [3] 78.1% | [4] 111% | [5] 77.2% | [6] 57.5% | [7] 53.9% | [8] 71.2% | [9] 78%

C=CCn1c(SCC(=O)Nc2ccc(C(=O)/C=C/c3ccc(Cl)cc3)cc2)nnc1-c1ccc(Cl)cc1
inactive: [1] 100% | [10] 86.6% | [2] 78.8% | [3] 61.7% | [5] 101% | [7] 83.8% | [8] 96.5% | [9] 68.4%

O=C(/C=C/c1ccccc1)n1c(-c2ccccc2)nc2ccccc21
inactive: [1] 112% | [2] 101% | [3] 89.8% | [4] 101% | [5] 104% | [6] 107% | [7] 85.8% | [8] 97.8% | [9] 99.1%

C/C(=N\OC(=O)Nc1ccccc1)c1ccccc1
inactive: [1] 111% | [2] 94.8% | [3] 88.7% | [4] 115% | [5] 106% | [6] 114% | [7] 39.4% | [8] 99.1% | [9] 94%

C=CCn1c(C)nc2cc(Nc3nc(Nc4ccc5nc(C)n(CC=C)c5c4)nc4ccccc34)ccc21
inactive: [1] 121% | [10] 97.1% | [2] 96.5% | [3] 89.3% | [6] 101% | [7] 125% | [8] 94.8% | [9] 101%

CC1CCN(Cc2ccc(NC(=O)c3cc4ccc5cccnc5c4[nH]3)cc2)CC1
active: [6] 4.42% | [7] -8.68% | [8] 3.08%
inactive: [1] 12% | [2] 33% | [3] 36.7% | [4] 51.1% | [5] 53.9% | [9] 11.8%

CCC1CCc2nc3sc(C(=O)Nc4cccc(F)c4)c(N)c3cc2C1 (stereo unspecified)
inactive: [1] 63.3% | [2] 94.4% | [3] 67.2% | [4] 77% | [5] 67.9% | [6] 57.9% | [7] 50.5% | [8] 47.9% | [9] 37.5%

Oc1ccc(Cl)cc1-c1cc(-c2ccccc2Cl)[nH]n1
inactive: [1] 77.5% | [2] 69.5% | [3] 38.6% | [4] 86.8% | [5] 59% | [6] 75.9% | [7] 96.1%

c1ccc(C2=Nc3ccccc3SC2)cc1
inactive: [1] 105% | [10] 87.3% | [2] 107% | [3] 67.8% | [8] 86.9% | [9] 111%

COc1cc2cc(C(=O)Nc3ccccc3)c(N)nc2cc1OC
inactive: [2] 49.1% | [7] 52.4%
active: [1] -62% | [3] 5.81% | [4] -48% | [5] -0.0696% | [6] -13.8% | [8] -21.7% | [9] -44.6%

N#CC1=C(N)Oc2nc[nH]c(=O)c2C1c1cccs1 (stereo unspecified)
inactive: [1] 113% | [2] 105% | [3] 97.1% | [4] 105% | [5] 101% | [6] 94.9% | [7] 107% | [8] 95% | [9] 94.3%

COc1cc(/C=C/C(=O)c2ccc(NC(=O)CSc3nnc(-c4ccc(Cl)cc4)n3-c3ccccc3)cc2)cc(OC)c1OC
inactive: [1] 81.1% | [10] 75.1% | [2] 74.5% | [3] 75.6% | [5] 82.4% | [7] 77.5% | [8] 57.8% | [9] 40.8%

O=C(CN1CCN(c2ccccc2)CC1)N1CCN(c2nnc(-c3ccc(Cl)cc3)c(-c3ccc(Cl)cc3)n2)CC1
inactive: [1] 71.9% | [10] 35% | [2] 62.7% | [4] 73.4% | [5] 53.6% | [7] 62.6% | [8] 29.4%
active: [9] 2%

C/C(=N\OC(=O)Nc1cccc(Cl)c1)c1ccccc1
inactive: [1] 106% | [2] 95% | [3] 82.8% | [4] 109% | [5] 101% | [6] 106% | [7] 42.8% | [8] 89.1% | [9] 89.9%

Clc1cc(Br)ccc1-c1ccc(CNCC2CCNCC2)o1
inactive: [1] 76.8% | [2] 86.3% | [4] 32.2% | [6] 68.6% | [7] 81.8% | [8] 24% | [9] 55.6%
active: [3] -58.5% | [5] 3.97%

CC(C)N=C1CCCC1C(=S)SSC(=S)C1CCCC1=NC(C)C (stereo unspecified)
inactive: [1] 94.7% | [2] 58.1% | [3] 54.3% | [4] 109% | [5] 68.4% | [6] 39.3% | [7] 83.4% | [8] 22.9% | [9] 61.2%

CCc1ccc(Nc2cc(C)c3ccc(O)cc3n2)cc1
inactive: [1] 85% | [2] 77% | [3] 44.1% | [4] 74.1% | [5] 73.8% | [6] 53% | [7] 93.7% | [8] 68.9% | [9] 62.9%

O=C(c1ccc(C(F)(F)F)c(Cl)c1)N(Cc1ccc(Cl)cc1)c1ccc(-c2cc(C(F)(F)F)[nH]n2)c(O)c1
inactive: [2] 14.6% | [8] 10.4%
active: [1] -18.3% | [10] 0.0577% | [3] 5.66% | [5] 3.03% | [6] 1.19% | [7] -21.4% | [9] 9.19%

COc1cccc(NC(=O)[C@H](C(C)C)n2c(=O)[nH]c3ccccc3c2=O)c1
inactive: [1] 101% | [2] 105% | [3] 101% | [4] 105% | [5] 104% | [6] 97.6% | [7] 114% | [8] 94.8% | [9] 96.8%

CCc1ccc(-c2ccc(NC3CCCCCC3)nn2)cc1S(N)(=O)=O
inactive: [1] 99.3% | [2] 101% | [3] 102% | [4] 93.4% | [5] 96.1% | [6] 96.6% | [7] 107% | [9] 91.7%

N=C(N)c1ccc(-c2ccc(-c3cc(Cl)cc(Cl)c3)o2)nc1
inactive: [7] 61.8%
active: [1] -71.8% | [2] -79.9% | [3] -76.6% | [4] -88.5% | [5] -90.6% | [8] -37.9% | [9] -55.1%
